Screening results as filed in PubChem BioAssay.
HT1080-NT tox: kills 2HG-producing HT-1080-NT fibrosarcoma cells | HT-1080-NT fibrosarcoma viability, CellTiter-Glo ATP luminescence, 48 h | Potency, µM (doses to about 46.1 µM), for the others: top-dose activity, negative = less viability, actives largely listed as cytotoxic | hit rate 1.6% among 360,000 | AID 686970;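 further: NT is the 2HG producing partner of a matched IDH1 knockdown line; 0% = DMSO-treated cells and -100% = media-only wells without cells; nearly all actives have a fitted effect of over 55% in size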
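Viability of the 2HG-overproducing fibrosarcoma line after 48 hours of compound exposure at 37 degrees C was determined by luminescence with CellTiter-Glo, and concentration-effect curves were then fitted and categorized.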
HT1080 IDH1KD tx: HT-1080 IDH1 knockdown cell toxicity (counter line). HT-1080 IDH1 knockdown viability, ATP luminescence, 48 h. Potency, µM (titrated, usually from 46.1 µM), for the others: at the top dose activity, negative = toxicity, most hits filed as cytotoxic. hit rate 2% among 360,000. AID 686971;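 further: 0% = DMSO wells and -100% = cell-free medium wells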
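% activity derives from luminescence (CellTiter-Glo), normalised to DMSO and no-cell wells. HT-1080-IDH1KD cells, 750/well, had 48 h compound exposure at 37 °C.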
KB-V1 cytotox: KB-V1 MDR subline cytotoxicity; KB-V1 MDR cells viability, CellTiter-Glo, 72 h; Potency, µM (top dose mostly 46.1 µM), actives largely listed as cytotoxic; hit rate 3.4% among 400,000; further: nearly all actives have a fitted effect of over 60% in size
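Potencies derive from concentration-effect curves fitted to normalized luminescence (CellTiter-Glo) of KB-V1 cells treated for 72 h at 37 degrees C in phenol-red-free DMEM containing 10% FBS.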
KB-3-1 cytotox: KB-3-1 parental cell cytotoxicity | KB-3-1 viability, CellTiter-Glo ATP luminescence, 72 h | Potency, µM (series often up to 46.1 µM), actives largely listed as cytotoxic | hit rate 1.4% among 400,000 | AID 1347075; further: nearly all actives have a fitted effect of over 60% in size
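Viability of parental KB-3-1 cells, measured by CellTiter-Glo luminescence, followed a 72 h incubation at 37 °C with pinned compounds in phenol-red-free DMEM containing 10% FBS.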
Starred values were filed as active, the others as inactive; i = inactive; u = inconclusive; x = no result shown; ! = not confirmed by another sample; [ ] = another dose, or the depositor's remark. A selection: hits, their analogues and other compounds. The true share with any hit is near 5.7%. The call rests on the fitted dose curve; in most records, active means well fitted curve in the direction sought with a large enough effect; inconclusive means small, poorly fitted or top-dose-only effect, or another doubt; inactive means no such curve, though single readings can be large; an effect the other way counts as inactive or inconclusive. Unless noted, on the % scale 0 is the no-effect control and ±100 the full control effect; potency means the concentration at half of the fitted maximal effect.

SMILES | HT1080-NT tox | HT1080 IDH1KD tx | KB-V1 cytotox | KB-3-1 cytotox
CCN1C(=O)/C(=C\N2CCN(c3ccc(F)cc3)CC2)SC1=S | 10% | -3% | 2.6µM* | i
CCCCCCCCCCOC(=O)Cn1c(COc2ccccc2C)[n+](C)c2ccccc21 | 23µM* | 12µM* | i | u
O=C(Nc1ccc(F)cc1)Nc1ccc(N2CCCC2)c(S(=O)(=O)Nc2ccccc2Cl)c1 | u | 23µM* | u | 21µM*
O=C(O)C1CCCN1S(=O)(=O)c1ccc(F)cc1 (configuration not stated) | 13% | 6% | i | i
O=C(Nc1ccccc1)[C@@H]1CC=C[C@@H]2CCN(Cc3ccc(Cl)c(Cl)c3)C(=O)[C@@H]21 | u | u | 21µM*! | i
CCN(CC)c1ccc(-c2n[nH]c(=S)n2-c2ccccc2)cc1 | u | 21µM* | 23µM* | 13µM*
Fc1ccc(-c2nc3ccc(Br)cn3c2Cc2ccccc2)cc1 | -1% | -4% | i | 21µM*
Cc1cc(C(=O)OCC(=O)NC2CCS(=O)(=O)C2)c(C)n1-c1ccccc1 (configuration not stated) | -6% | -4% | 16µM* | u
COCCNC(=O)c1ccc2c(=O)n(CCc3ccccc3)c(SCC(=O)CC(=O)OC)nc2c1 | x | x | i | i
Cc1ccsc1/C=C1\SC(N2CC(C)OC(C)C2)=NC1=O (configuration not stated) | -1% | -1% | 18µM* | u
CCOC(=O)c1ccccc1NC(=O)Cn1c(=O)n(-c2cccc(C)c2)c(=O)c2c1c1cc(C)ccc1n2C | x | x | i | i
CCCN(CCC)CC(O)Cn1cc(/C=C/C(=O)c2ccc(OCC)cc2)c2ccccc21 (configuration not stated) | x | x | u | i
COC(=O)c1ccc(C(C(=O)NC2CCCCC2)N(Cc2ccc(F)cc2)C(=O)Cc2cccs2)cc1 (configuration not stated) | -4% | -29% | 3.7µM* | i
S=C(NCCCc1cnc[nH]1)NCCCN(Cc1ccc(Cl)cc1)c1ccc(Br)cc1 | x | x | i | i
Cc1ccc(C(=O)/C=C/c2ccc(F)cc2)o1 | u | u | i | i
OC(c1ccccn1)(c1ccccn1)c1ccccn1 | u | u | 10µM* | i
O=C(COC(=O)c1ccc(C(F)(F)F)cc1)NC(=O)C1CCCCC1 | x | x | i | i
COc1ccccc1/C=C(\C#N)c1nc(-c2cc3ccccc3oc2=O)cs1 | x | x | i | i
Cc1cc(NC(=O)CSCC(=O)Nc2ccccc2N2CCCCC2)no1 | -6% | -20% | i | i
COC(=O)c1cc(=O)n(Cc2ccc(OC)c(OC)c2)c(=Nc2ccc(F)cc2)s1 | u | -16% | u | 21µM*
Cc1cccc(N2CCN(c3ccc(C(=O)O)cc3NC(=O)c3cccc(Cl)c3)CC2C)c1 (configuration not stated) | x | x | u | i
Cc1cccc(N(CC(=O)NCc2ccccc2)C(=O)Cn2nnc(-c3ccc(C)o3)n2)c1 | 1% | -18% | 2.9µM* | i
O=C(CSc1cccc[n+]1[O-])N1CCCCCC1 | 24% | 1% | i | i
COc1c(C)cc(C(O)c2ncc(-c3cccc4ccccc34)[nH]2)cc1C (configuration not stated) | u | u | i | u
O=C(Nc1ccc(NC(=O)c2ccc3c(c2)OCCO3)cc1)c1ccccc1 | 16µM* | u | u | i
SMILES | HT1080-NT tox | HT1080 IDH1KD tx | KB-V1 cytotox | KB-3-1 cytotox
CC(C)(C)c1nc(SCC(=O)Nc2nc3c(s2)CCCC3)c2ccccc2n1 | u | 1.4µM* | u | i
COc1ccc([C@H]2C[C@H](O)[C@@H](n3cc(-c4ccc(F)cc4)nn3)CN2Cc2cccs2)cc1 | 2.9µM* | 4.6µM* | u | u
COc1cc2c(cc1OC)C(c1ccc(-c3cc(Cl)ccc3Cl)o1)=NCC2 | -7% | -7% | 5.2µM* | u
O=C(Nc1ccc(F)cc1)c1ccc(-n2cncn2)c([N+](=O)[O-])c1 | -6% | 1% | 12µM* | u
COc1ccc(C(=O)Nc2ccc3[nH]c(-c4cccc(OC)c4)cc(=O)c3c2)cc1 | u | u | i | 0.73µM*
COc1ccc(-c2cc(C(F)(F)F)nc(NCc3cccs3)n2)cc1 | u | u | i | i
O=C(COC(=O)c1ccc(NS(=O)(=O)c2cccs2)cc1)NCc1ccco1 | 9.2µM* | 8.2µM* | u | 18µM*
CCc1ccc(N2CC(C(=O)Nc3ccc(C)c(S(=O)(=O)N4CCOCC4)c3)CC2=O)cc1 (configuration not stated) | -2% | 0% | 23µM* | i
Cc1ccc(/C=N/NC(=O)CSc2nnc(-c3ccccc3)n2-c2ccc(Cl)cc2)o1 | 0% | 4% | i | i
COc1cccc(NC(=O)C(Sc2nnc3ccccn23)c2ccccc2)c1 (configuration not stated) | 3% | 1% | 21µM* | i
Cc1cc(NCCCCCCCNc2cc(C)nc3cc([N+](=O)[O-])ccc23)c2ccc([N+](=O)[O-])cc2n1 | u | u | 21µM* | u
OCCCNc1nc(-c2ccc(Cl)cc2)nc2ccccc12 | -6% | -2% | i | i
O=C1C(NS(=O)(=O)c2cccs2)=C(N2CCN(Cc3ccccc3)CC2)C(=O)c2ccccc21 | -1% | -11% | 23µM* | i
COc1ccc(C)cc1NC(=O)Nc1nnc(N2CCCCC2)s1 | x | x | i | i
COc1ccccc1NC(=O)CSCc1nc2ccccc2[nH]1 | 5% | -1% | 21µM* | i
O=C(Nc1ccccc1N1CCCC1)c1cc(Cl)ccc1Cl | 4% | 1% | i | i
N#C/C(=N\Nc1cccc([N+](=O)[O-])c1)C(=O)c1ccc(Br)cc1 | 5.8µM* | 2.6µM* | 1.5µM* | 3.7µM*
CCCCNC(=O)C1CCC(CNS(=O)(=O)c2cccc3nsnc23)CC1 (configuration not stated) | -5% | -11% | i | i
CCCCn1cnc2c(=O)[nH]c(N)nc21 | x | x | i | i
CN(C)CCOc1ccc2c(c1)C(=O)C(=Cc1ncc([N+](=O)[O-])n1C)C2 | 23µM* | 6.5µM* | 3.7µM* | u
Cc1ccc(CNC(=O)c2ccc3c(c2)N(Cc2cccc(C)c2)C(=O)CS3)cc1 | x | x | i | i
CCN1C(=O)c2cccc3c(S(=O)(=O)NCc4ccccc4)ccc1c23 | -6%[9.24 µM] | -4% | i | i
Cc1ccccc1C(=O)Nc1ccc2oc(-c3ccc(Cl)c(Cl)c3)nc2c1 | x | x | u | i
CCCCN1C=CC(=C2C(=O)c3ccccc3C2=O)C=C1 | 16µM* | 23µM* | u | i
CCN1C(=O)/C(=C/c2nc3ccccc3c(=O)n2-c2ccccc2)c2ccccc21 | -12% | -6% | i | 23µM*
SMILES | HT1080-NT tox | HT1080 IDH1KD tx | KB-V1 cytotox | KB-3-1 cytotox
Cc1cccc(Cn2nc(C)n3c(cc4cc(C)ccc43)c2=O)c1 | x | x | i | i
COc1ccc(/C=N/NC(=O)c2ccc(COCC(F)(F)C(F)F)cc2)cc1 | 4% | -8% | u | i
CCOC(=O)CNC(=O)C1(/C=C/c2ccccc2)CC(=O)N1c1ccc(OC)cc1 (configuration not stated) | 5% | 9% | i | i
Cc1ccccc1OC(=O)CSc1nnc(-c2cccs2)o1 | x | x | u | i
COC(=O)c1sccc1S(=O)(=O)N(CC(=O)NCc1ccc(C)cc1)c1ccccc1 | x | x | i | i
COc1ccc(NC(=O)CSC2=Nc3ccccc3C3=NC(CCC(=O)NCc4ccco4)C(=O)N23)cc1 (configuration not stated) | x | x | i | i
COc1ccc2nc(C)cc(N/N=C/c3ccc(F)cc3)c2c1 | 2.9µM* | 4.6µM* | u | 26µM*
OC(Cc1ccccc1)c1ncc(-c2ccc(Cl)cc2)[nH]1 (configuration not stated) | u | u | 12µM* | u
CC(C)C(=O)N1CCN(c2ccc([N+](=O)[O-])cc2Cl)CC1 | 2% | 8% | 21µM* | i
